This note sets out measurements from PubChem BioAssay (NCATS).

Values joined by “and” are separate entries in the source; they are usually repeats but may differ in a detail not shown here. Identical values can stand only once. Records with an inconclusive call do not appear. Values without a mark were called inactive. Active and inactive are the calls of the source. Calls come from the whole dose curve; as a rule, active = well fitted curve in the direction sought with a large enough effect; inconclusive = small, poorly fitted or top-dose-only effect, or another doubt; inactive = no such curve, though single readings can be large; an effect the other way counts as inactive or inconclusive.

Assay [1] in a line: Quantitative highthroughput screen to assess conditional lethalithy of NOMO1 cells grown in RPMI1640 with untreated serum (RPMI+s) (AID 1963876).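 For viability: 100% = DMSO wells and 0% = empty wells without cells.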 Note: nearly all actives have a fitted effect of over 35% in size. Note: potency is the fitted concentration of half-maximal effect. Summed up:
(§1)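 Each medium arm—HPLM with 10% dialyzed FBS, or RPMI1640 with 5 mM glucose and 10% untreated or dialyzed FBS—was screened against an 11-point, 3-fold compound titration for 48 h at 37 °C, with CellTiter-Glo luminescence as endpoint.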

Assay [2] is described as follows: Quantitative highthroughput screen to assess conditional lethalithy of NOMO1 cells grown in RPMI1640 with dialyzed fetal bovine serum (RPMI+ds) (AID 1963877).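 For viability: series mostly up to about 46 µM; 100% = DMSO control wells and 0% = empty wells.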 Note: nearly all actives have a fitted effect of over 30% in size. Note: potency is the fitted concentration of half-maximal effect. The procedure, abridged: as §1
Assay [3] is described as follows: Quantitative highthroughput screen to assess conditional lethalithy of NOMO1 cells grown in Human Plasma-Like Medium with dialyzed fetal bovine serum (HPLM+ds) (AID 1963878).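 For viability: 100% = DMSO wells and 0% = empty wells on each plate.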 Note: nearly all actives have a fitted effect of over 35% in size. Note: potency is the fitted concentration of half-maximal effect. The procedure, abridged:
as §1

A short description of assay [4]: Quantitative highthroughput screen to assess conditional lethalithy of P12 Ichikawa cells grown in RPMI1640 with dialyzed fetal bovine serum (RPMI+ds) (AID 1963880).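 For viability: 100% = DMSO wells and 0% = empty wells on each plate.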 Note: nearly all actives have a fitted effect of over 35% in size. Note: potency is the fitted concentration of half-maximal effect. The conditions noted are these: Potency: P12-Ichikawa viability. Summed up:
as §1

The nature of assay [5]: Quantitative highthroughput screen to assess conditional lethalithy of SEM cells grown in Human Plasma-Like Medium with dialyzed fetal bovine serum (HPLM+ds) (AID 1963882). For viability: series mostly up to about 46 µM. Note: nearly all actives have a fitted effect of over 35% in size. Note: potency is the fitted concentration of half-maximal effect. Summed up: as §1
Assay [6] is described as follows: Quantitative highthroughput screen to assess conditional lethalithy of SEM cells grown in RPMI1640 with unreated serum (RPMI+s) (AID 1963883).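 For viability: 100% = DMSO wells and 0% = empty wells without cells.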 Note: nearly all actives have a fitted effect of over 35% in size. Note: potency is the fitted concentration of half-maximal effect. Summed up:
as §1

The nature of assay [7]: Quantitative highthroughput screen to assess conditional lethalithy of SEM cells grown in RPMI1640 with dialyzed fetal bovine serum (RPMI+ds) (AID 1963884).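 For viability: series mostly up to about 46 µM; 100% = DMSO control wells and 0% = empty wells without cells.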 Note: nearly all actives have a fitted effect of over 35% in size. Note: potency is the fitted concentration of half-maximal effect. The procedure, abridged: as §1
Assay [8] can be described thus: Cellular viability qHTS for adrenocortical cancer (ACC) cell line SW-13 (AID 1963989).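 Note: cells grown in serum-free medium with ITS supplement; % is set by controls: 0 for no effect and ±100 for the full control effect; nearly all actives have a fitted effect of over 65% in size.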 The conditions noted are these: SW-13 ACC cells viability, CellTiter-Glo, 48 h; activity (max response): hits give low values. Summed up: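 Luminescent ATP read-out (CellTiter-Glo, 20 min at room temperature) measured metabolically competent SW-13 cells after 48 h compound treatment. Final concentrations spanned up to 46 uM; bortezomib served as positive control.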
For orientation: In qHTS, concentration-response curves come from the screen itself.

Assay [9] can be described thus: Cellular viability qHTS for adrenocortical cancer (ACC) cell line NCI-H295R (AID 1963990). Note: nearly all actives have a fitted effect of over 60% in size. Note: potency is the fitted concentration of half-maximal effect. Summed up: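 IC50 and maximal efficacy derive from four-parameter logistic modelling of titration curves, with reads scaled between DMSO-only wells (0%) and doxorubicin hydrochloride (100% inhibition). Compounds spanned up to 46 uM over 48 h.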
A short description of assay [10]: Quantitative highthroughput screen to assess conditional lethalithy of P12 Ichikawa cells grown in Human Plasma-Like Medium with dialyzed fetal bovine serum (HPLM+ds) (AID 1963879). For viability: series mostly up to about 46 µM. Note: nearly all actives have a fitted effect of over 35% in size. Note: potency is the fitted concentration of half-maximal effect. As to conditions: Potency: viability. Summed up: as §1
A short description of assay [11]: Quantitative highthroughput screen to assess conditional lethalithy of P12 Ichikawa cells grown in RPMI1640 with untreated serum (RPMI+s) (AID 1963881).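 For viability: series mostly up to about 46 µM; 100% = DMSO wells and 0% = empty wells without cells.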 Note: nearly all actives have a fitted effect of over 35% in size. Note: potency is the fitted concentration of half-maximal effect. As to conditions: Potency: viability. Summed up: as §1

For `COc1cc2c(cc1OC)C1CC(=O)C(CC(C)C)CN1CC2` (stereo unspecified), the Potency entry in [1], in assay [2], in assay [3], in assay [4], in assay [5] and in assay [6] was “inactive” in each case. The Potency entry in [7] and in assay [9] was “inactive” each time. Further, in assay [8], the activity (max response) is -1.87%.
Take `CC(=O)O[C@]1(C(C)=O)CC[C@@H]2[C@@H]3C[C@H](C)C4=CC(=O)CC[C@]4(C)[C@H]3CC[C@@]21C`: the Potency entry in [1], in [2], in assay [10], in [4], in assay [5] and in assay [6] was “inactive” each time. In assay [7], the Potency result was “inactive”.
As to `CCOC(=O)O[C@]1(C(=O)OCCl)CC[C@@H]2[C@H]3CCC4=CC(=O)C=C[C@]4(C)[C@@H]3[C@@H](O)C[C@@]21C`, the Potency entry in [1], in assay [2], in [10], in [4], in [11] and in [5] was “inactive” each time. The Potency result in [6] was “inactive”.
In the case of `CC(=O)OCC(=O)[C@@]1(O)[C@H](C)C[C@H]2[C@@H]3C=C(C)C4=Cc5c(cnn5-c5ccccc5)C[C@]4(C)[C@@H]3[C@@H](O)C[C@@]21C`, the Potency entry in assay [1], in assay [2] and in assay [3] was “inactive” each time. The Potency in assay [7] is 0.0148 µM (active); in assay [9], 25.1 µM (active). For the same molecule, the activity (max response) in assay [8] is 3.11%.
Consider `CCCCC(=O)O[C@]1(C(=O)CO)[C@@H](C)C[C@H]2[C@@H]3CCC4=CC(=O)C=C[C@]4(C)[C@@]3(F)[C@@H](O)C[C@@]21C`, for which the Potency entry in assay [1], in assay [2], in assay [3] and in assay [9] was “inactive” each time. Moreover, in assay [8], the activity (max response) is -3.35% and -9.39%.
On to `O=c1c(-c2ccc(O)cc2)coc2cc(O[C@@H]3O[C@H](CO)[C@H](O)[C@H](O)[C@H]3O)ccc12`, for which the Potency entry in assay [1], in [2], in assay [10], in [4] and in [11] was “inactive” each time. Also, the Potency in assay [5] was 14.8 µM (active).
Consider `CC(=O)N[C@H]1[C@@H]([C@H](O)[C@H](O)CO)OC(C(=O)O)=C[C@@H]1N=C(N)N`, for which the Potency result in [1], in [2], in assay [10], in assay [4] and in assay [5] was “inactive” each time.
Turning to `O=C(NCCCCN1CCOCC1)c1cc2ccccc2o1`, the Potency entry in [1], in assay [2], in [10], in assay [4], in assay [11] and in [5] was “inactive” throughout. For the same molecule, the Potency entry in assay [6], in assay [7] and in assay [9] was “inactive” each time. In addition, the activity (max response) in assay [8] is 10.7%.
For the molecule `CC(C)OC(=O)C(C(=O)OC(C)C)=C1SC=CS1`, the Potency result in assay [1], in [2], in assay [10], in assay [4], in assay [11] and in assay [7] was “inactive” in each case. The Potency result in assay [9] is “inactive”. Moreover, the activity (max response) in assay [8] was -12.3% and 0.529%.
With `O=C(Nc1c(Cl)cncc1Cl)c1ccc(OC(F)F)c(OCC2CC2)c1`, the Potency entry in [1], in assay [2], in assay [10], in assay [4], in assay [11] and in assay [5] was “inactive” in each case. Further, the Potency result in [6], in assay [7] and in assay [9] was “inactive” in each case. For the same molecule, the activity (max response) in assay [8] was 5.46%.
On to `CC1COC2(CCN(c3nc(=O)c4cc(C(F)(F)F)cc([N+](=O)[O-])c4s3)CC2)O1` (stereo unspecified), for which the Potency entry in assay [1], in assay [2], in [3] and in assay [9] was “inactive” throughout.
As for `COc1ccc(C=CC(=O)Nc2ccccc2C(=O)O)cc1OC`, the Potency entry in assay [1], in assay [2], in [10], in assay [4], in [11] and in assay [5] was “inactive” in each case. Also, in assay [6], the Potency entry was “inactive”.
As to `OC[C@H]1O[C@@H](n2cnc3c2NC=NC[C@@H]3O)C[C@H]1O`, the Potency result in [1], in [2], in assay [10], in [4], in assay [11] and in assay [5] was “inactive” throughout. The Potency entry in [6] and in assay [7] was “inactive” throughout.
Consider `CC1(C)OC2=C(C(=O)c3ccccc3C2=O)[C@H](NCc2ccccc2)[C@H]1O`, for which the Potency is 4.18 µM (active) in assay [1]; 9.35 µM (active) in assay [2]; 14.8 µM (active) in assay [10]; 16.6 µM (active) in assay [4]; 8.33 µM (active) in [11]; 11.8 µM (active) in assay [5]. The results for the Potency in [6] and in assay [7] were 7.43 µM (active) and 16.6 µM (active), respectively.
As for `COC(=O)C1=C(C)NC(C)=C(C(=O)OC(C)C)C1c1cccc2nonc12` (stereo unspecified), the Potency result in assay [1], in [2], in [10], in assay [4], in assay [11] and in assay [5] was “inactive” in each case. Also, the Potency entry in [6] and in assay [7] was “inactive” throughout. Also, the activity (max response) in [8] is 6.25%.
As to `Clc1ccc2c(N3CCN(CCCN4CCN(c5ccnc6cc(Cl)ccc56)CC4)CC3)ccnc2c1`, the Potency result in assay [1], in [2], in assay [3] and in assay [9] was “inactive” throughout. For the same molecule, the activity (max response) in assay [8] was -23.4%.
On to `CC(CCc1ccc(O)cc1)NCCc1ccc(O)c(O)c1` (stereo unspecified), for which the Potency entry in [1], in assay [2], in assay [3] and in assay [9] was “inactive” throughout. Besides, the Potency in [5], in assay [6] and in assay [7] was 20.9 µM (active) in each case. In [8], the activity (max response) is -9.68%.
As for `O=C1c2ccccc2-c2n[nH]c3cccc1c23`, the Potency in [1] was 14.8 µM (active); in assay [2], 23.5 µM (active); in assay [10] it was 14.8 µM (active); in assay [4] it was 16.6 µM (active); in [11], 16.6 µM (active). The activity (max response) in assay [8] was -13.1%.
For `NC(=O)C1CCCc2c1[nH]c1ccc(Cl)cc21` (stereo unspecified), the Potency in assay [1] is 8.33 µM (active); in assay [2], 8.33 µM (active); in [3], 5.9 µM (active); in [5] it was 2.35 µM (active); in assay [6], 5.26 µM (active); in [7], 4.18 µM (active). Moreover, the activity (max response) in assay [8] was -13.4%.
As for `C=C1[C@H](n2cnc3c(=O)[nH]c(N)nc32)C[C@H](O)[C@H]1CO`, the Potency was 18.7 µM (active) in [1]; 3.72 µM (active) in assay [2]; 2.64 µM (active) in assay [10]; 1.18 µM (active) in [4]; 2.96 µM (active) in assay [11]; 0.187 µM (active) in assay [5]. The Potency is 0.526 µM (active) in [6] and 0.0469 µM (active) in assay [7].
On to `COC1=C(OC)C(=O)C(CC=C(C)CCC=C(C)CCC=C(C)CCC=C(C)CCC=C(C)CCC=C(C)CCC=C(C)CCC=C(C)CCC=C(C)CCC=C(C)C)=C(C)C1=O`, for which the Potency entry in [1], in assay [2], in assay [10], in [4], in [11] and in assay [5] was “inactive” throughout. The Potency entry in assay [6] and in [7] was “inactive” each time.
